Data published in publication PMC5540273 (PLoS ONE, 2017).

Tests used:
Conditions in all cases: concentration: 1 μM, replicates: in singlicate; n = 1
MAPKAPK5 = system: MAPKAPK5
MARK1 = system: MARK1
MARK2 = system: MARK2
MARK3 = system: MARK3
MARK4 = system: MARK4
MAST1 = system: MAST1
MEK1 = system: T1, MEK1
T1 construct: gene MAP2K1

MEK2 = system: T2, MEK2
T2 construct: gene MAP2K2

MEK3 = system: T3, MEK3
T3 construct: gene MAP2K3

MEK4 = system: T4, MEK4
T4 construct: gene MAP2K4
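Note: KINOMEscan kinase panel screen.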

SMILES | %Inh (MAPKAPK5) [%] | %Inh (MARK1) [%] | %Inh (MARK2) [%] | %Inh (MARK3) [%] | %Inh (MARK4) [%] | %Inh (MAST1) [%] | %Inh (MEK1) [%] | %Inh (MEK2) [%] | %Inh (MEK3) [%] | %Inh (MEK4) [%]
Fc1cc(Cl)ccc1Nc1ccnc2cc(-c3ccc(CN4CCSCC4)o3)ccc12 [GW560106] | 0 | 5 | 0 | 0 | 21 | 34 | 53 | 35 | 0 | 3
Cc1ccc(O)cc1Nc1ccnc2cc(-c3ccc(CN4CCCCC4)o3)ccc12 [GW557777] | 0 | 8 | 8 | 0 | 0 | 0 | 17 | 30 | 2 | 0
COc1ccc(NC(=O)c2ccoc2)cc1-c1ccc(C(=O)NCC2CC2)cc1 [GW810437] | 0 | 17 | 0 | 47 | 18 | 56 | 13 | 24 | 36 | 0
COc1cccc(NC(=O)NCCNc2ccnc(Nc3ccc(F)cc3)n2)c1 [GSK1379879] | 0 | 0 | 0 | 0 | 5 | 0 | 19 | 0 | 10 | 5
Cc1ccc(Nc2ccnc(Nc3ccc(C)c(F)c3)n2)cc1O.Cl [GW582868] | 0 | 0 | 0 | 0 | 0 | 28 | 0 | 0 | 13 | 28
CCNC(=O)/C=C/c1n[nH]c2cc(Sc3ccccc3C(=O)NC)ccc12 | 18 | 0 | 34 | 0 | 3 | 0 | 17 | 18 | 14 | 0
COC(=O)Nc1nc2cc(Oc3ccc(NC(=O)Nc4cccc(SC)c4)cc3)ccc2[nH]1.Cl [GW697999] | 0 | 0 | 0 | 0 | 9 | 14 | 0 | 0 | 0 | 12
Cc1ccc(C)c(NC(=O)Nc2ccc(C)c(-c3ccc(C(=O)Nc4ccncc4)cc3)c2)c1 [GSK1398473] | 0 | 0 | 0 | 0 | 3 | 0 | 0 | 0 | 0 | 26
CC(=O)Nc1cn2nc(Oc3cccc(NC(=O)c4cccc(C(F)(F)F)c4)c3)ccc2n1 | 0 | 0 | 0 | 8 | 20 | 8 | 0 | 18 | 0 | 0
CC(C)NCC(Cc1ccccc1)NC(=O)c1cc(Br)c(-c2ccnc3[nH]ccc23)s1.Cl.Cl (stereo not drawn) [GSK1383281] | 0 | 11 | 31 | 60 | 0 | 0 | 0 | 0 | 87 | 39
c1ccc(Oc2ccc(Nc3ccnc4cc(-c5ccc(CN6CCCCC6)o5)ccc34)cc2)nc1 [GW567143] | 0 | 0 | 0 | 0 | 5 | 0 | 95.3 | 97.1 | 0 | 0
Cl.Cl.NCC(NC(=O)c1cc(-c2cccnc2)c(-c2ccnc3[nH]ccc23)s1)c1ccccc1 (stereo not drawn) [GSK1323434] | 0 | 0 | 40 | 0 | 8 | 0 | 0 | 0 | 39 | 25
O=C(O)C(F)(F)F.O=c1[nH]ccc2nc(N[C@@H]3CCNC3)nc(Nc3ccc4c(c3)S(=O)(=O)CC4)c12 [GSK2181306] | 90.4 | 65 | 91.7 | 70 | 81 | 12 | 97.5 | 94.7 | 93.5 | 91
Cn1cc(-c2cnc(N)c3c(-c4ccc5c(c4)CCN5C(=O)Cc4ccccc4)csc23)cn1 [GSK2593074] | 0 | 0 | 5 | 0 | 9 | 25 | 36 | 23 | 23 | 56
Cc1cc(-c2ccnc(Nc3cccc(C#N)c3)n2)cc(C)c1O [GSK1440913] | 0 | 0 | 0 | 0 | 0 | 0 | 0 | 0 | 89 | 40
CC(C)c1nc(-c2ccc(F)c(NS(=O)(=O)c3c(F)cccc3F)c2)c(-c2ccnc(Nc3ccc(N4CCOCC4)nc3)n2)s1 [GSK1804250] | 0 | 0 | 15 | 0 | 16 | 0 | 17 | 27 | 19 | 100
CN(C)CCNS(=O)(=O)c1ccc(-c2ccnc3[nH]ccc23)cc1 [GSK977620] | 0 | 8 | 31 | 13 | 2 | 0 | 0 | 0 | 10 | 19

SMILES | %Inh (MAPKAPK5) [%] | %Inh (MARK1) [%] | %Inh (MARK2) [%] | %Inh (MARK3) [%] | %Inh (MARK4) [%] | %Inh (MAST1) [%] | %Inh (MEK1) [%] | %Inh (MEK2) [%] | %Inh (MEK3) [%] | %Inh (MEK4) [%]
O=C(Nc1n[nH]c2nc(-c3ccccc3)ccc12)C1CC1 [SB-708999] | 0 | 0 | 0 | 0 | 8 | 22 | 6 | 0 | 0 | 0
NCCC(NC(=O)c1cc(Br)c(-c2ccnc3[nH]ccc23)s1)c1ccccc1.O=C(O)C(F)(F)F.O=C(O)C(F)(F)F (stereo not drawn) [GSK1307810] | 0 | 7 | 26 | 0 | 11 | 15 | 0 | 0 | 93.7 | 52
Fc1cc(Cl)ccc1Nc1ccnc2cc(-c3ccc(CN4CCOCC4)o3)ccc12 [GW560109] | 0 | 0 | 0 | 2 | 0 | 3 | 0 | 38 | 0 | 31
Cl.O=C(Nc1ccc(Oc2ccc3[nH]c(NC(=O)c4ccco4)nc3c2)cc1)Nc1cc(C(F)(F)F)ccc1F [GW683134] | 0 | 0 | 0 | 0 | 6 | 8 | 0 | 0 | 0 | 10
N#CC1(c2cccc(C(=O)Nc3cccc(Oc4ccc5nc(NC(=O)C6CC6)sc5n4)c3)c2)CC1 | 0 | 0 | 0 | 0 | 0 | 0 | 18 | 19 | 11 | 0
Cc1nn2c(=O)cc(N3CCO[C@H](C)C3)nc2n1Cc1cccc(Cl)c1Cl [GSK2373693] | 0 | 0 | 0 | 0 | 0 | 0 | 0 | 0 | 10 | 27
N#Cc1cnc2cc(-c3cnc(CNCCN4CCOCC4)s3)ccc2c1Nc1ccc(Oc2ccccc2)cc1 [GW664114] | 0 | 35 | 0 | 9 | 5 | 0 | 100 | 100 | 9 | 80
CSc1ccc(NC2=C(c3ccc(Cl)cc3)C(=O)NC2=O)cc1 [SB-317658] | 0 | 3 | 0 | 28 | 21 | 23 | 3 | 6 | 0 | 0
Cc1cccc(Nc2nc(N[C@H]3CCCC[C@H]3N)ncc2C(N)=O)c1.Cl [GSK986310] | 0 | 5 | 37 | 0 | 13 | 0 | 8 | 19 | 88 | 69
CN(c1ccc(NC(=O)Nc2cccc(Cl)c2)cc1)c1ccnc(N)n1.Cl [GW830707] | 0 | 0 | 0 | 43 | 5 | 84 | 16 | 23 | 0 | 0
Cc1ccc(O)cc1Nc1ccnc2ccc(C(C)(C)C)cc12 [GW856805] | 0 | 36 | 20 | 21 | 37 | 69 | 17 | 21 | 67 | 42
CCOc1nccc(-c2c(-c3ccc(F)cc3)ncn2C2CCNCC2)n1 [SB-249175] | 39 | 3 | 29 | 0 | 0 | 0 | 28 | 31 | 43 | 21
Cn1cc(-c2ccc3c(c2)CCN3C(=O)Cc2cc(F)cc(C(F)(F)F)c2)c2c(N)ncnc21 [GSK2635225] | 0 | 0 | 9 | 0 | 2 | 0 | 0 | 0 | 0 | 29
CNc1nccc(-c2ccc3c(N)n[nH]c3c2)n1 [GSK2206003] | 0 | 0 | 25 | 0 | 0 | 0 | 0 | 5 | 34 | 22
Cc1ccccc1CC(=O)N1CCc2cc(-c3cn(C)c4ncnc(N)c34)ccc21 [GSK2603346] | 0 | 0 | 0 | 0 | 0 | 0 | 0 | 0 | 1 | 27
Cc1cc(-c2c(-c3ccc(F)cc3)ncn2CCCN2CCOCC2)nc(N)n1 [SB-222517] | 0 | 23 | 0 | 0 | 32 | 14 | 21 | 47 | 23 | 26
